Screening results deposited in PubChem by NMMLSC.
A selection: hits, their analogues and other compounds. The true share with any hit is near 0.89%.
CIT2-GFP yeast – modulators of CIT2-GFP expression in yeast, primary screen, S. cerevisiae, GFP fusion, multiplex flow cytometry, MLPCN library; S. cerevisiae CIT2-GFP strain, 3 h; 100 means same as DMSO wells; GFP response vs DMSO, % at 10 µM; 0.065% of 320,000 active; AID 2029, 2009;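 active means GFP response relative to DMSO above a set limit, near the screen mean plus 3 SD, cut at about 150% in these data; inconclusive means Fewer than 70 cells measured for a yeast strain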;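 further: ratio of well median GFP fluorescence to mean of DMSO wells on the plate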
RPL19A-GFP yeast – RPL19A-GFP expression modulators in yeast, primary screen, cell-based, S. cerevisiae, multiplex flow cytometry, MLPCN; S. cerevisiae RPL19A-GFP strain, 3 h; hits give low values; percent response vs DMSO, % at 10 µM; 0.3% of 330,000 active; AID 2025, 2009;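 active means percent response vs DMSO below 50%; inconclusive means fewer than 70 events counted for the yeast strain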;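 further: median channel GFP fluorescence of the barcoded RPL19A-GFP strain; ratio of sample median GFP to plate DMSO average so 100% = DMSO; lower means less RPL19A-GFP as with rapamycin TOR inhibition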
MEP2-GFP yeast – modulators of MEP2-GFP levels in yeast, primary screen, S. cerevisiae, multiplex flow cytometry, MLPCN library; GFP response vs DMSO, % at 10 µM; AID 2016, 2009; S. cerevisiae MEP2-GFP strain, 3 h; 100% = DMSO control level; 0.51% of 330,000 active;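 active means GFP response versus DMSO above a set limit, roughly screen mean plus 3 SD, cut at about 180% in these data; inconclusive means fewer than 70 cells counted for a yeast strain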;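 further: median GFP fluorescence of the barcode-gated MEP2-GFP cells per well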
AGP1-GFP MLPCN – modulators of AGP1-GFP expression in yeast TOR pathway, primary screen, cell-based, multiplex flow cytometry, S. cerevisiae, MLPCN library; 3 h; GFP as percent of DMSO wells; GFP response vs DMSO, % at 10 µM; 0.02% of 320,000 active;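 active means GFP response relative to DMSO above a set limit, near screen average plus 3 SD, cut at about 150% in these data; inconclusive means fewer than 70 cells counted for the yeast strain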;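 further: median GFP channel fluorescence of the gated AGP1 strain per well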
LAP4 TOR yeast – modulators of LAP4-GFP expression in yeast, primary screen, S. cerevisiae, multiplex flow cytometry, MLPCN library; 3 h; median GFP as percent of DMSO wells; 0.34% of 320,000 active; GFP response vs DMSO, % at 10 µM;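 active means GFP response vs DMSO above a set limit, about the screen mean plus 3 SD, cut at about 150% in these data; inconclusive means under 70 cell events counted for the yeast strain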
Active calls of the source: *; ? = inconclusive; . = no result shown; ! = not active in a repeat; [ ] = dose if it differs, or a comment.

SMILES | CIT2-GFP yeast | RPL19A-GFP yeast | MEP2-GFP yeast | AGP1-GFP MLPCN | LAP4 TOR yeast
CCCC(=O)Nc1ccc(C(=O)n2ccc(C)n2)cc1 | 101.2 | 100.3 | 99.3 | 103.8 | 98.1
O=C(NN1C(=O)/C(=C\c2ccc(O)c([N+](=O)[O-])c2)SC1=S)c1ccccc1Cl | 136.7 | 63.0 | 175.1* | 51.3 | 154.0*
CCOC(=O)C1CCN(CC(=O)Nc2ccc(S(=O)(=O)N3CCC(C)CC3)cc2)CC1 | 93.8 | 97.0 | 100.5 | 100.0 | 98.7
CCn1c(-c2c[nH]c3ccccc23)n[nH]c1=S | ? | 70.1 | 184.7*[may fluoresce violet] | 23.6 | 95.4
CCc1cc(=O)oc2c(CN3CCCC3)c(O)c(Cl)cc12 | 94.0 | 33.0* | 247.9* | 67.6 | 82.6
CC(OC(=O)c1ccccc1CCc1ccccc1)C(N)=O (stereo unspecified) | ? | 22.0*[may fluoresce violet] | 373.3*[may fluoresce violet] | ? | 77.8
COc1ccc(C(=O)NC2CCN(CC(=O)NCc3ccccc3)CC2)cc1 | ? | 60.5 | 505.5*[may fluoresce violet] | 62.8 | 93.7
O=C(CSCc1cccc(Br)c1)N=Nc1c(O)[nH]c2ccccc12 | 116.0 | 64.6 | 136.4 | 110.1 | 165.4*
c1ccc(-c2n[nH]c(-c3ccccn3)n2)cc1 | 93.0 | 96.1 | 100.7 | 94.4 | 99.3
N#Cc1c(-c2ccccc2)nc2n1CCS2 | ? | 41.9*[may fluoresce violet] | 96.3 | ? | 119.6
O=C(Nc1nc(-c2ccccc2)cs1)c1ccco1 | 85.5 | 98.1 | 94.2 | 91.2 | 113.5
CCCN1C[C@H](CSC)C[C@@H]2c3cccc4[nH]cc(c34)C[C@H]21 | ? | 33.9*[may fluoresce violet] | 203.2*[may fluoresce violet] | ? | 83.4
O=C(Cn1c(=O)n(-c2ccccc2)c(=O)c2sccc21)N1CCCC1 | ? | 43.2*[may fluoresce violet] | 184.4*[may fluoresce violet] | ? | 101.6
O=C(NCC1CCCO1)c1cc2c(=O)[nH]c3ccccc3c2s1 (stereo unspecified) | 103.7 | 105.1 | 109.8 | 109.3 | 90.1
COc1ccc2nc(C)cc(Sc3nc4ccccc4s3)c2c1 | ? | 43.4*[may fluoresce violet] | 675.1*[may fluoresce violet] | ? | 64.9
C#CCOCCOCCOCCNc1nc(N2CCN(C(=O)CCCCCCCCCCNC(=O)[C@@H](CCSC)n3cc(CCO)nn3)CC2)nc(N2CCN(C(=O)CCCCCCCCCCNC(=O)[C@H](CCC(=O)O)n3cc(CCCCCN)nn3)CC2)n1 | 97.3 | 92.7 | 108.9 | 102.0 | 99.1
CNC(=O)c1cc2c(=O)n3cc(C)ccc3nc2n(C(C)C)c1=N | ? | 31.0*[may fluoresce violet] | 194.6*[may fluoresce violet] | ? | 84.3
CN(C)Cc1c(O)c(Cl)cc2c3c(c(=O)oc12)CCCC3 | ? | 54.4 | 175.0*[may fluoresce violet] | 31.9 | 105.9
COc1ccc(S(=O)(=O)NCC(=O)N(CC(=O)NCc2ccco2)Cc2ccc(F)cc2)cc1 | 92.2 | 83.6 | 186.9* | 93.0 | 147.7
Cc1cc(C)c(NC(=O)Cn2nnc(C(=O)NCc3ccc4c(c3)OCO4)c2N)c(C)c1 | 103.4 | 97.8 | 93.0 | 98.9 | 88.2
O=C(O)CC(NC(=O)/C(=C/c1ccccc1)NC(=O)c1ccccc1)c1ccccc1 (stereo unspecified) | ? | 37.1*[may fluoresce violet] | 261.3*[may fluoresce violet] | ? | 44.2
Cn1cccc1C(=O)C(=O)Nc1ccc(F)c(F)c1 | ? | 47.1*[may fluoresce violet] | 93.4 | ? | 124.6
CCCCOc1ccc(Nc2cc(Cl)ccc2C(=O)O)cn1 | 80.0 | 92.6 | 96.0 | 80.5 | 106.2
COC(CN(C)S(=O)(=O)c1cc2c3c(c1)CCN3C(=O)CC2)OC | 97.6 | 98.5 | 101.0 | 103.3 | 95.9
COc1cc(/C=C2\CC/C(=C\c3cc(OC)c(OC)c(OC)c3)C2=O)cc(OC)c1OC | 103.4 | 103.8 | 98.3 | 103.7 | 98.0
SMILES | CIT2-GFP yeast | RPL19A-GFP yeast | MEP2-GFP yeast | AGP1-GFP MLPCN | LAP4 TOR yeast
O=C(Nn1c(Cc2ccccc2)nc2ccccc2c1=O)c1c(O)c2cccc3c2n(c1=O)CCC3 | 92.9 | 94.8 | 91.2 | 102.8 | 103.2
COc1ccc(C(=O)NC2CCN(CC(=O)NCc3ccccc3F)CC2)cc1 | 100.1 | 101.7 | 101.6 | 101.6 | 95.7
CC1C2(C)OCC(C#N)(C(=N)O2)C1(C#N)C#N (stereo unspecified) | ? | 51.7 | 244.5*[may fluoresce violet] | ? | 82.2
CCN(CC(O)Cn1c2ccccc2c2ccccc21)S(=O)(=O)c1ccc(F)cc1 (stereo unspecified) | 110.1 | 104.4 | 152.4 | 101.1 | 153.0*
O=C(CCCCCNC(=O)N1CCn2c1nc1ccccc12)N[C@@H](Cc1ccccc1)C(=O)O | 107.0 | 99.6 | 109.4 | 108.6 | 102.2
O=C(OC1CCOC1=O)c1ccc(S(=O)(=O)N2CCCCCC2)cc1 (stereo unspecified) | ? | 62.9 | 177.9*[may fluoresce violet] | ? | 74.5
COC(=O)c1cc(NC(=O)c2c(Cl)nc3sccn23)cc(C(=O)OC)c1 | 90.0 | 95.4 | 188.2* | 100.8 | 84.4
O=C1Nc2ccc(Br)cc2C1(O)Cc1ccncc1 (stereo unspecified) | ? | 15.8*[may fluoresce violet] | 437.9*[may fluoresce violet] | ? | 112.5
COc1cc(C(C)=O)ccc1OCC(=O)Nc1ccc(Cl)c(S(=O)(=O)N2CCOCC2)c1 | 90.1 | 91.6 | 88.6 | 96.7 | 82.4
COc1ccccc1NC(=O)CCCCCN1C(=O)c2cccc([N+](=O)[O-])c2C1=O | 104.3 | 103.1 | 109.9 | 98.7 | 95.5
O=C(Nc1cc(Cl)ccc1Cl)C1Cc2ccccc2O/C1=N\O (stereo unspecified) | 89.6 | 102.2 | 106.5 | 96.4 | 116.1
COc1cccc(CNS(=O)(=O)/C=C/c2ccc3c(c2)OCO3)c1 | ? | 62.1 | 175.6*[may fluoresce violet] | ? | 64.2
CCc1cc(=O)oc2c(CN3CCN(C)CC3)c(O)ccc12 | 92.5 | 81.8 | 88.3 | 87.2 | .
CCOC(=O)C1=C(C)N(c2ccc(C)cc2)C(=O)/C1=C\c1ccc(O)c(OC)c1 | 95.0 | 100.3 | 105.4 | 106.0 | 112.4
CC(=O)Nc1ccc(NC(=O)CSc2ncc(C(=O)Nc3ccccc3)c(=O)n2C)cc1 | 110.2 | 88.8 | 99.1 | 105.9 | 168.1*
c1ccc(-c2n[nH]c(-c3ccccn3)n2)nc1 | ? | 13.5*![may fluoresce violet] | 179.6*![may fluoresce violet] | ? | 87.1
NC(=O)CSCc1c(Cl)cccc1Cl | 90.5 | 65.8 | 217.4* | 60.6 | 83.2
COC(=O)c1ccc(CN2CCN(CC=C(C)C)C(CCO)C2)cc1 (stereo unspecified) | 110.3 | 96.4 | 101.2 | 98.1 | 107.4
CCOc1ncccc1C(=O)N1CCN(S(=O)(=O)c2ccc3c(c2)OCCO3)CC1 | 105.1 | 97.9 | 100.3 | 99.6 | 94.9
CC(=O)c1cc2c(cc1NS(=O)(=O)c1ccccc1Br)OCO2 | ? | 59.3 | 608.5*[may fluoresce violet] | 23.2 | 99.0
CC(NC(=O)c1cccc(N2CCCC2=O)c1)c1ccc2c(c1)OCCO2 (stereo unspecified) | ? | 29.7*[may fluoresce violet] | 354.1*[may fluoresce violet] | ? | 74.3
COc1cc(C(=O)N(Cc2ccccc2)c2cccc(C)c2)ccc1OC(F)F | 104.3 | 103.7 | 96.8 | 103.0 | 97.0
CCCc1cc(=O)oc2c(CN3CCCC3)c(O)c(Cl)cc12 | 99.9 | 91.8 | 108.7 | 77.7 | 94.5
O=c1oc(-c2ccco2)nc2ccccc12 | 92.7 | 94.3 | 99.5 | 91.8 | 121.0
O=C1c2ccccc2C(=O)c2c([N+](=O)[O-])ccc(O)c21 | 100.6 | 92.2 | 134.8 | 83.1 | 154.2*
Cc1ccc(S(=O)(=O)NCC(=O)Nc2ccc(C(F)(F)F)cc2)cc1 | ? | 41.1*[may fluoresce violet] | 173.1 | . | 99.4
CCCNC(=O)c1ccc(CN2CCOCC2)cc1 | 102.0 | 100.3 | 102.7 | 96.6 | 94.3
